Shown are actives, neighbours in structure and some others; about 19% of the full set was active somewhere.
DT40 TDP1 no CPT: qHTS for Inhibitors of human tyrosyl-DNA phosphodiesterase 1 (TDP1): qHTS in cells in absence of CPT; DT40 Tdp1-/- hTDP1 cells, no CPT, ATP luminescence, 48 h; Potency, µM (doses to about 46.2 µM), most hits filed as inhibitors; 420,000 compounds, 15% hits; AID 686978, 2013; also: nearly all actives have a fitted effect of over 55% in size
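Growth of hTDP1-complemented DT40 Tdp1-knockout cells is measured by ATP luminescence after at least 48 hr compound exposure at 37 °C, with DMSO substituting for the 20 nM CPT used in the parallel screen.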
Giardia killer: Small Molecules that selectively kill Giardia lamblia: qHTS. activity change, % at 7.66 µM, hits read low. Giardia lamblia trophozoite viability. 340,000 compounds, 0.15% hits; in the data active = activity change below about -80%; inconclusive = between about -30% and that limit;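 also: parasites exposed to compound for two days anaerobically before the ATP read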
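Media and compound were dispensed first, then trophozoites at 100 cells/well; plates sat 48 hrs at 37 deg C without oxygen before ATP luminescence reagent was added and read after 15-30 min at room temperature.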
TDP1 inh: qHTS Assay for Inhibitors of Tyrosyl-DNA Phosphodiesterase (TDP1); recombinant TDP1, AlphaScreen DNA substrate cleavage; Potency, µM (top dose mostly 130 µM), most hits filed as inhibitors; 350,000 compounds, 0.28% hits; AID 485290, 2010; also: nearly all actives have a fitted effect of over 40% in size
Target sequence (Q9NUW8 whole entry, looked up): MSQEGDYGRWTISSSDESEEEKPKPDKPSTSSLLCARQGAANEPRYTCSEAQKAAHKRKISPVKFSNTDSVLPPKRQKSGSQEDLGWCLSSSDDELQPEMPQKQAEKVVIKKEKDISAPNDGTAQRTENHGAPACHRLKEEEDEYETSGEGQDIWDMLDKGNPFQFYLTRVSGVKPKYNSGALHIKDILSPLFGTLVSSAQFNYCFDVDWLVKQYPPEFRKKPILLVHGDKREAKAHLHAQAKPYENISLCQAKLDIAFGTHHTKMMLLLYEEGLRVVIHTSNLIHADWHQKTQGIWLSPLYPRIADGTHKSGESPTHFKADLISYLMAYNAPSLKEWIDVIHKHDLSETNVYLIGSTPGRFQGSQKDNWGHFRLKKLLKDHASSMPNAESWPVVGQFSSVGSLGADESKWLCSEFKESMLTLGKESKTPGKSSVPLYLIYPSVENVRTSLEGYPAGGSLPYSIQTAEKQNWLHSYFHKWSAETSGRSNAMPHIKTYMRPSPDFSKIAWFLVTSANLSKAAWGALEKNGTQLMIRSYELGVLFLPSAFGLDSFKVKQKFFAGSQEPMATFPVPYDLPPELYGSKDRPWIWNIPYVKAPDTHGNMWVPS
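Signal: AlphaScreen proximity between streptavidin donor and anti-FITC acceptor beads on intact substrate. Reaction: Tdp1 1 nM, substrate 15 nM final, 5 min RT after 15 min compound preincubation.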
DT40 TDP1 CPT: qHTS for Inhibitors of human tyrosyl-DNA phosphodiesterase 1 (TDP1): qHTS in cells in presence of CPT | chicken DT40 Tdp1-/-;hTDP1 cells + 20 nM CPT, ATP luminescence, 48 h | AID 686979, 2013 | 420,000 compounds, 12% hits | Potency, µM (top dose mostly 46.2 µM), usual class: inhibitors; also: nearly all actives have a fitted effect of over 55% in size
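Chicken DT40 Tdp1-/- cells stably complemented with human TDP1 were seeded at 400 cells/well in medium containing 20 nM camptothecin, exposed to pin-transferred compounds, and grown at 37 °C for at least 48 hr. Viability was read as ATP luminescence.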
ELG1 DNA repair: qHTS screen for small molecules that inhibit ELG1-dependent DNA repair in human embryonic kidney (HEK293T) cells expressing luciferase-tagged ELG1. 330,000 compounds, 2.3% hits. Potency, µM (highest dose often 46.1 µM), actives largely listed as inhibitors. HEK293T ELG1-luciferase reporter, luminescence, 16 h; DNA damage induced by 5-fluorouridine; also: nearly all actives have a fitted effect of over 55% in size
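In this reporter screen, reduction of luminescence relative to DMSO vehicle indicated activity. Compounds and 5-fluorouridine were added together to 2,000 cells per well, incubated for 16 hr at 37 °C, then developed with ONE-Glo.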
IL1B secr inh: qHTS for Inhibitors of Inflammasome Signaling: IL-1-beta AlphaLISA Primary Screen. THP-1 LPS/ATP IL-1B secretion, AlphaLISA, 16 h; hits give low values. activity change, % at 57.5 µM. 360,000 compounds, 4.7% hits; in the data active = activity change below about -50%; inconclusive = mostly about -30% to -49%
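THP-1 cells pretreated 1 hr with compounds (up to 57.5 uM final), then stimulated with LPS (250 ng/mL final) plus ATP (1.25 mM final); secreted IL-1B measured by AlphaLISA after 16 hr, decreased signal indicating inhibition.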
Hits are given with their value; i = inactive; ? = inconclusive; nt = no result given; [ ] = dose if it differs, or a comment. Unless noted, calls follow the shape of the dose curve; as a rule, active = well fitted curve in the direction sought with a large enough effect; inconclusive = small, poorly fitted or top-dose-only effect, or another doubt; inactive = no such curve, though single readings can be large; an effect the other way counts as inactive or inconclusive.

SMILES	DT40 TDP1 no CPT	Giardia killer	TDP1 inh	DT40 TDP1 CPT	ELG1 DNA repair	IL1B secr inh
CCCn1c(N)c(C(=O)CN2CCN(S(=O)(=O)c3cccc(Cl)c3)CC2)c(=O)[nH]c1=O	i	i	i	?	?	i
COc1ccc2oc(C(=O)Nc3nc4ccc(S(C)(=O)=O)cc4s3)c(C)c2c1	16µM	i	i[0.505 µM]	?	i	-52
CCOc1ccccc1NC(=O)c1c(NC(=O)CCC(=O)O)sc2c1CCCCC2	i	i	i	i	i	i
CCCC(=O)c1cc(O)c(O)cc1O	17µM	nt	?	?	nt	nt
CCn1cc(C(=O)Nc2ccc(OC)c(S(=O)(=O)N3CCCCC3)c2)c(=O)c2ccc(C)nc21	23.1µM	i	i	?	i	i
CCCOC(=O)c1c(NC(=O)C2c3ccccc3Oc3ccccc32)sc2c1CCC(C)C2 (stereo unspecified)	i	nt	i	i	nt	nt
CN(C)c1ccc(/C=C/c2ccnc3ccc4ccccc4c23)cc1	0.126µM	nt	nt	0.141µM	nt	nt
CC(C)OC(=O)CSc1nc2ncc(Cl)cc2[nH]1	i	i	i	i	i	?
Cc1nc2ccccc2n1/N=C/c1ccc([N+](=O)[O-])o1	2.9µM	?	nt	1.8µM	nt	-97
COC1=C2C[C@H](C)C[C@H](OC)[C@H](O)[C@@H](C)/C=C(/C)[C@H](OC(N)=O)[C@@H](OC)/C=C\C=C(\C)C(=O)NC(=CC1=O)C2=O	nt	nt	i	nt	nt	nt
COc1ccc(-n2c(=O)c(CCC(=O)NCCc3ccccc3F)nc3ccccc32)cc1	?	i	i	?	?	i
Cc1cc(C)n2cc(CSc3nnnn3-c3ccccc3)nc2n1	i	i	i	i	i	i
C#CCN(C[C@@H]1[C@@H](OC(=O)NCC2CCCCC2)[C@@H](OC(=O)NCC2CCCCC2)Cn2c(=O)ccc(=O)n21)S(=O)(=O)c1ccc(C)cc1	3.26µM	nt	nt	2.91µM	nt	-106.4
Cc1ccc(C(=O)N(C)CC(=O)Nc2ccc(Cl)c(C(F)(F)F)c2)cc1S(=O)(=O)N1CCCCC1	23µM	i	i	?	?	i
CCN(CC)CCN(CC(=O)Nc1c(C)cc(C)cc1C)C(=O)c1ccccc1	i	i	nt	i	i	-68.4
O=C(Nc1ccc(F)cc1)c1cc2ccccc2o1	?	i	nt	i	?	i
O=C(NN1CCOCC1)c1cccc(COc2cccc(Br)c2)c1	i	i	i	i	i	i
CCN1CCN(CCOc2ccc(Cl)cc2)CC1	i	i	i	i	i	i
COc1ccc(OC)c(NC(=O)CCc2nnc3ccc(N4CCC(C)CC4)nn23)c1	?	i	i	i	?	-50.1
Oc1ccccc1C=NNC(=S)Nc1ccc(F)cc1	1.46µM	i	nt	0.92µM	nt	-95.0
Cc1cc(C)c2cc(CN(CCO)C(=O)NC3CCCCC3)c(=O)[nH]c2c1	i	i	i	i	i	-52.4
CC(=O)Nc1cccc(Nc2nc(-c3ccccc3F)nc3ccccc23)c1	?	i	i	?	14.6µM	-52.5
C=CCN(CC=C)S(=O)(=O)c1ccc(C(=O)Nc2nnc(COC)o2)cc1	16µM	i	i	?	?	i
COc1cc2cc(CN(CCc3ccccc3C)C(=S)NCCCN3CCOCC3)c(=O)[nH]c2cc1OC	?	i	nt	?	?	nt
Cn1nccc1-c1coc2c(C(=O)NCc3ccccc3)cccc12	?	nt	nt	?	nt	i
COc1ccccc1NC(=S)NCCC(c1ccccc1)c1ccccc1	?	i	i	?	i	i
COc1ccc(/C=C2/SC(=S)N(n3c(C)ccc3C)C2=O)cc1	15µM	i	i	?	i	i
N#Cc1ccc(-c2csc(NC(=O)C3CC3)n2)cc1	0.37µM	i	i	0.73µM	i	i

High-throughput results (PubChem)
